Assay results taken from PubChem BioAssay (NCATS).
Records with an inconclusive call do not appear. Calls of active or inactive are those of the source. Calls follow the shape of the dose curve; as a rule, active = well fitted inhibition curve with a large enough effect; inconclusive = small, poorly fitted or top-dose-only effect; inactive = flat fitted curve, though single readings scatter.

Legend:
CRL-7250 = normal cell line; assay: Cytotoxic Profiling of Annotated Libraries Using Quantitative High-Throughput Screening (AID 1296008); conditions: Five cell lines viability, CellTiter-Glo ATP luminescence, 48-72 h; max response: stronger effect = lower value; as to max response: % is scaled to controls: 0 for no effect and ±100 for the full control effect
Summary of the method: (§1)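 Compounds were pin-transferred onto cells and incubated 48 or 72 hr at 37 degree Celsius, 95% humidity. CellTiter-Glo was added, plates sat 10 min at room temperature, then ATP-coupled luminescence was imaged as the viability read-out.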

HEK293 = assay: as above; conditions: Five cell lines viability, CellTiter-Glo ATP luminescence, 48-72 h; max response: stronger effect = lower value
Summary of the method: as §1

HaCat [1] = assay: as above; conditions: Five cell lines viability, CellTiter-Glo ATP luminescence, 48-72 h; max response: stronger effect = lower value
Summary of the method: as §1

KB-3-1 = assay: as above; conditions: Five cell lines viability, CellTiter-Glo ATP luminescence, 48-72 h; max response: stronger effect = lower value
Summary of the method: as §1

NIH3T3 [2] = assay: as above; conditions: Five cell lines viability, CellTiter-Glo ATP luminescence, 48-72 h; max response: stronger effect = lower value
Summary of the method: as §1

HACAT [3] = assay: qHTS assay to identify novel small-molecules to repurpose for Merkel cell carcinoma treatment (AID 1296009); conditions: MCC and control cell lines, CellTiter-Glo viability, 72 h; at 44.8 µM (top of the series) unless noted
Summary of the method: (§2)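 Luminescence from CellTiter-Glo, read 10 min after addition at room temperature, reported viability following a 72 hr, 37 degree celsius treatment with NPC or MIPE compounds in titration; values normalized to plate controls.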

NIH3T3 [4] = assay: as above; conditions: MCC and control cell lines, CellTiter-Glo viability, 72 h; at 44.8 µM (top of the series) unless noted
Summary of the method: as §2

Measured: max response
Also: nearly all actives have a fitted effect of over 60% in size.

Cc1cc(Cn2cnc3c2CC(C(=O)O)N(C(=O)C(c2ccccc2)c2ccccc2)C3)ccc1N(C)C (stereo not drawn)
inactive: CRL-7250 | HEK293 -1.68% | HaCat [1] | KB-3-1 5.82% | NIH3T3 [2] 1.33% | HACAT [3]

C=C1CC2C(C)(CCC(=O)O)C(C(C)(C)O)CCC2(C)C2(C(=O)OC)C(=O)C(C)(O)C(=O)C12C (stereo not drawn)
inactive: CRL-7250 -12.5% | HEK293 -13.4% | HaCat [1] | KB-3-1 1.2% | NIH3T3 [2] 0.874% | HACAT [3] inactive [at 17.4 µM]

CC(NC(=O)[C@H](Cc1ccccc1)NC(=O)OCc1ccccc1)C(=O)CF (stereo partly drawn)
inactive: CRL-7250 | HEK293 -1.18% | HaCat [1] | KB-3-1 | NIH3T3 [2] 2.43% | HACAT [3]

C[C@@H](CC[C@@H]1[C@@]2(C)CCCC(C)(C)C2CC[C@@]1(C)O)CC(=O)O (stereo partly drawn)
inactive: CRL-7250 | HEK293 -2.2% | HaCat [1] | KB-3-1 | NIH3T3 [2] 0.858% | HACAT [3]

COc1c2ccoc2nc2c(OC)c(O[C@@H]3O[C@@H](C)[C@H](O)[C@@H](O[C@@H]4O[C@H](CO)[C@@H](O)[C@H](O)[C@H]4O)[C@H]3OC(C)=O)ccc12
inactive: CRL-7250 0.0337% | HEK293 -0.274% | HaCat [1] | KB-3-1 9.99% | NIH3T3 [2] -1.67% | HACAT [3] inactive [at 17.4 µM]

C/C=C1/C[N+](C)([O-])C2Cc3c([nH]c4ccccc34)C(=O)CC1C2C(=O)OC (stereo not drawn)
inactive: CRL-7250 -5.18% | HEK293 -0.509% | HaCat [1] | KB-3-1 8.09% | NIH3T3 [2] -1.66% | HACAT [3]

CC(O)CCc1ccc(O[C@@H]2O[C@H](CO)[C@@H](O)[C@H](O)[C@H]2O)cc1 (stereo partly drawn)
inactive: CRL-7250 0.631% | HEK293 3.66% | HaCat [1] | KB-3-1 2.69% | NIH3T3 [2] -0.367% | HACAT [3]

Cc1nc(-c2cccnc2)sc1C(=O)Nc1ccccc1-c1cn2c(CN3CCOCC3)csc2n1
inactive: CRL-7250 -2.14% | HEK293 -4.67% | HaCat [1] | KB-3-1 -10.4% | NIH3T3 [2] -1.07% | HACAT [3]

C=C1C2(C)CC3C4(C)OC(C5OC56C4=CC(=O)OC6(C)C)C3(C)C13C(=O)OC(C)C3(O)C2=O (stereo not drawn)
inactive: CRL-7250 -6.5% | HEK293 -4.51% | HaCat [1] | KB-3-1 7.16% | NIH3T3 [2] 2.35% | HACAT [3] inactive [at 17.4 µM]

NC(=O)NCCCC(NC(=O)Cc1ccccc1)C(=O)O (stereo not drawn)
inactive: CRL-7250 | HEK293 -0.44% | HaCat [1] | KB-3-1 3.03% | NIH3T3 [2] 3.99% | HACAT [3]

COC1OC(=O)C2=C1C1(C)CCCC(C)(C)C1CC2O (stereo not drawn)
inactive: CRL-7250 -6.21% | HEK293 1.96% | HaCat [1] | KB-3-1 | NIH3T3 [2] | HACAT [3] | NIH3T3 [4]

CC(=O)NC1C(OC2CCC3(C)C(CCC4(C)C3CC=C3C5CC(C)(C)CCC5(C(=O)O)C(O)CC34C)C2(C)C)OC(CO)C(O)C1O (stereo not drawn)
inactive: CRL-7250 -37.4% | HEK293 -25.2% | HaCat [1] | KB-3-1 0.467% | NIH3T3 [2] | HACAT [3] inactive [at 17.4 µM] | NIH3T3 [4] inactive [at 17.4 µM]

C[C@@]12CC3(S(=O)(=O)O)OC(O1)[C@]1(COC(=O)c4ccccc4)[C@H]3C[C@]21O[C@@H]1O[C@H](CO)[C@@H](O)[C@H](O)[C@H]1O
inactive: CRL-7250 2.31% | HEK293 2.36% | HaCat [1] | KB-3-1 | NIH3T3 [2] | HACAT [3] inactive [at 17.4 µM] | NIH3T3 [4] inactive [at 17.4 µM]

CC(C)(O)c1ccc2c(c1)C(=O)C[C@H]1[C@](C)(C(=O)O)CCC[C@]21C
inactive: CRL-7250 -1.21% | HEK293 -10.2% | HaCat [1] | KB-3-1 5.87% | NIH3T3 [2] | HACAT [3] | NIH3T3 [4]

CC(C)[C@](O)(c1ccc2cc(OC(F)F)c(OC(F)F)cc2c1)c1cn[nH]n1
inactive: CRL-7250 | HEK293 -21.3% | HaCat [1] | KB-3-1 -6.26% | NIH3T3 [2] 1.17% | HACAT [3]

C[C@@H]1CC2OC(=O)C3=C2C(CCC3O)[C@@]12C[C@@H](c1ccoc1)OC2=O (stereo partly drawn)
inactive: CRL-7250 -0.741% | HEK293 2.79% | HaCat [1] | KB-3-1 | NIH3T3 [2] | HACAT [3] | NIH3T3 [4]

CC1(C)C[C@@H]2[C@H](C1)[C@@]1(C)C[C@]13C(O)OC[C@]3(O)[C@H]2O (stereo partly drawn)
inactive: CRL-7250 -3.6% | HEK293 -0.838% | HaCat [1] | KB-3-1 | NIH3T3 [2] | HACAT [3] | NIH3T3 [4]
